From PubChem BioAssay (NCI) come the findings set out here.

Assay [1] is described as follows: NCI Yeast Anticancer Drug Screen. Data for the rad50 strain (AID 155).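 Also: 0% = growth of vehicle-only cultures of the same strain.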 Particulars: S. cerevisiae rad50 strain growth inhibition; at 50.0 µM; active compounds read high. The essentials:
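Genetically altered yeast (DNA repair pathway); compound treatment; growth inhibition vs vehicle ctrl.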

The nature of assay [2]: NCI Yeast Anticancer Drug Screen. Data for the mec2-1 strain (AID 157). Particulars: S. cerevisiae mec2-1 strain, at 50.0 µM, active compounds read high. The gist of the method: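 Vehicle-treated cultures served as reference for growth inhibition of compound-exposed mec2-1 yeast.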
A short description of assay [3]: NCI Yeast Anticancer Drug Screen. Data for the sgs1 mgt1 strain (AID 161).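 Also: 0% = growth of cultures given vehicle only.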 The note with it: S. cerevisiae sgs1 mgt1 strain, at 50.0 µM, active compounds read high. The essentials:
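Mutant yeast exposed to compound; growth scored against vehicle-only wells.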

A short description of assay [4]: NCI Yeast Anticancer Drug Screen. Data for the cln2 rad14 strain (AID 165).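 Also: 0% = growth equal to vehicle treated cultures.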 The note with it: S. cerevisiae cln2 rad14 strain, at 50.0 µM, active compounds read high. The essentials: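 Each compound was tested on cln2 rad14 yeast. Inhibition of growth was calculated against vehicle-exposed controls.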
Assay [5] is described as follows: NCI Yeast Anticancer Drug Screen. Data for the bub3 strain (AID 167). The note with it: S. cerevisiae bub3 mutant strain, at 50.0 µM, active compounds read high. The essentials: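 Yeast carrying a defined mutation is treated with each compound, and growth is compared with that of vehicle-exposed cells to give inhibition.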
The nature of assay [6]: NCI Yeast Anticancer Drug Screen. Data for the mlh1 rad18 strain (AID 175). Particulars: S. cerevisiae mlh1 rad18 strain growth inhibition; at 50.0 µM; active compounds read high. The essentials: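 Vehicle-treated cultures served as the reference for growth inhibition in a yeast strain carrying DNA damage repair alterations exposed to each compound.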

About 79,000 compounds went through this panel and 15% of them were active in at least one assay; those are over-represented in the sample as a whole. Unmarked numbers belong to inactive results. Calls of active or inactive are those of the source. Rule as the data show it: active = growth inhibition above about 70%; inactive = the rest.

For `CC1C(=O)N2C(=O)C(C)C(C)C(=O)N2C(=O)C1C` (centres undefined), the growth inhibition in assay [1] was 1.8%; in assay [2], -6.25%; in assay [3] it was 7.9%; in assay [4] it was -12.8%; in assay [5], 3.85%; in assay [6], -12.5%.

For `CN1CCCCC1=O`, the growth inhibition was -0.15% in assay [1]; -2.6% in assay [2]; 6.15% in assay [3]; 8.65% in assay [4]; 8.65% in assay [5]; 9.8% in assay [6].

Turning to `CC(=O)OC1C/C(C)=C/CCC(C)/C=C/C2(C)CCC(C(C)(C)O)C12` (centres undefined), the growth inhibition was 1.7% in assay [1]; -10.3% in assay [2]; 11.9% in assay [3]; 2.5% in assay [4]; 14.1% in assay [5]; 17.6% in assay [6].

For the molecule `O=C([O-])c1ccc2c(c1)-c1nc-2nc2[n-]c(nc3nc(nc4[n-]c(n1)c1ccc(C(=O)[O-])cc41)-c1cc(C(=O)[O-])ccc1-3)c1ccc(C(=O)[O-])cc21.[Fe+2]`, the growth inhibition in assay [1] is -1.2%; in assay [2] it was -0.5%; in assay [3], -13.6%; in assay [4], 3.65%; in assay [5] it was 7.5%; in assay [6] it was -1.75%.

In the case of `CC(C)(C)C(=O)N/N=C\c1ccc([N+](=O)[O-])s1`, the growth inhibition is 13.1% in assay [1]; -7.3% in assay [2]; 20.4% in assay [3]; 38.7% in assay [4]; 13.1% in assay [5]; 40.5% in assay [6].

With `O=C(NC(=O)c1cc(-c2ccccc2)n[nH]1)c1ccccc1`, the growth inhibition was -71.5% in assay [1]; -10.1% in assay [2]; -14.4% in assay [3]; -6.3% in assay [4]; -20.4% in assay [5]; -10.8% in assay [6].

In the case of `O=C(OCCN1CCOCC1)c1cc2ccccc2oc1=O`, the growth inhibition was 1.8% in assay [1]; 2.65% in assay [2]; 6.35% in assay [3]; -45.7% in assay [4]; -0.2% in assay [5]; -2.65% in assay [6].

For the molecule `CCCCCSc1nc2c([nH]1)c(=O)n(C)c(=S)n2C`, the growth inhibition was 14.5% in assay [1]; -6.35% in assay [2]; 1.95% in assay [3]; -8.8% in assay [4]; 0.6% in assay [5]; -15.6% in assay [6].

Turning to `CCCCc1noc(N)c1SCC`, the growth inhibition was 5.45% in assay [1]; 9.5% in assay [2]; 1.2% in assay [3]; -39.6% in assay [4]; -9.2% in assay [5]; 3.7% in assay [6].

For `O=C(/C=C/c1ccccc1)NCCC1(O)C(=O)Nc2ccccc21` (centres undefined), the growth inhibition in assay [1] was -8%; in assay [2], -17.2%; in assay [3], 3.05%; in assay [4], 8.35%; in assay [5], -10.5%; in assay [6], -15.5%.

Take `CN(C)C(=S)N(C(=S)N(C)C)c1ccc(Cl)cc1`: the growth inhibition was -7.9% in assay [1]; -11.8% in assay [2]; -7.15% in assay [3]; -4.1% in assay [4]; 3.1% in assay [5]; -17.8% in assay [6].

With `CCCCCCCCCCCCCCCCCC[N+](CCCC)(CCCC)CCCCCCCCCCCCCCCCCC` (tested in a mixture with another compound), the growth inhibition was 3.45% in assay [1]; 7.25% in assay [2]; 1.7% in assay [3]; -10% in assay [4]; 1.5% in assay [5]; 4.3% in assay [6].

In the case of `Clc1cccc(-c2nnc(-c3nn(-c4ccccc4)c4nc5ccccc5nc34)o2)c1`, the growth inhibition in assay [1] is -16.4%; in assay [2], -31.3%; in assay [3], -47.2%; in assay [4], 6.1%; in assay [5], -17.1%; in assay [6], -10.8%.

In the case of `CN(C)/C(N)=N\C(N)=Nc1cc2ccccc2c2ccccc12`, the growth inhibition was 1.3% in assay [1]; -9.55% in assay [2]; -0.2% in assay [3]; -23.2% in assay [4]; 2.25% in assay [5]; -0.55% in assay [6].

As to `CC1=CC2CC(C)C1(C)CCc1ccoc12` (centres undefined), the growth inhibition is 2.8% in assay [1]; -11.7% in assay [2]; -2.8% in assay [3]; 6.75% in assay [4]; 9.85% in assay [5]; 4.7% in assay [6].

As for `O=C(NC(=O)c1cc2cc(Br)cc(Br)c2oc1=O)Oc1ccccc1`, the growth inhibition in assay [1] was 24.9%; in assay [2] it was 19.4%; in assay [3] it was 14.1%; in assay [4] it was 25.4%; in assay [5], -2.55%; in assay [6], 13.1%.

Consider `COc1ccc(C2OC3=Nc4cc(C)c(C)cc4NC3C2=O)cc1OC` (centres undefined), for which the growth inhibition was 15.7% in assay [1]; -6.75% in assay [2]; -6.15% in assay [3]; -1.9% in assay [4]; -23.4% in assay [5]; 1.9% in assay [6].

On to `Cc1oc2cc(O)ccc2c(=O)c1-c1ccccc1Br`, for which the growth inhibition in assay [1] is 9.85%; in assay [2], 24.9%; in assay [3], 17.4%; in assay [4], -24.6%; in assay [5] it was 15.9%; in assay [6], 27.4%.

Consider `Cc1ccc(C(c2ccccc2)C(CC(=O)O)CC(=O)O)cc1` (centres undefined), for which the growth inhibition was 1.2% in assay [1]; 20% in assay [2]; 15% in assay [3]; 6.45% in assay [4]; 5.2% in assay [5]; 15.9% in assay [6].

Turning to `O=C(N[C@H](CO)[C@H](O)c1ccc([N+](=O)[O-])cc1)C(Cl)Cl`, the growth inhibition in assay [1] was 25.2%; in assay [2] it was -4.05%; in assay [3], 28.9%; in assay [4], 9.55%; in assay [5] it was 35.6%; in assay [6] it was 10.7%.

With `O=C1OCC/C1=C\c1ccc(Br)cc1`, the growth inhibition in assay [1] is 7.2%; in assay [2], -10.2%; in assay [3], 3.3%; in assay [4] it was -29.6%; in assay [5] it was 7.5%; in assay [6], -1.1%.

Take `CSc1ccc(NC(=S)SCc2ccc3c(c2)OCO3)cc1Cl`: the growth inhibition in assay [1] is 95.7% (active); in assay [2] it was 98.6% (active); in assay [3], 98% (active); in assay [4] it was 84.3% (active); in assay [5], 97.5% (active); in assay [6], 97.2% (active).

For the molecule `CSC(=N/N=C(\C)c1ccccn1)SC`, the growth inhibition was 0.45% in assay [1]; 6% in assay [2]; 5.3% in assay [3]; -46.2% in assay [4]; -11.7% in assay [5]; 5.85% in assay [6].

On to `O=C(/C=C(\Cl)c1ccc2c(c1)OCO2)OC/C=C\c1ccc2c(c1)OCO2`, for which the growth inhibition is 30.9% in assay [1]; 9.55% in assay [2]; 25.1% in assay [3]; 20.3% in assay [4]; -7.4% in assay [5]; 19.2% in assay [6].

`O=C(O)C(CCc1cccc(Cl)c1)C(=O)O`: the growth inhibition in assay [1] was 8.1%; in assay [2], -13.8%; in assay [3] it was -0.85%; in assay [4] it was 2.15%; in assay [5] it was 4.35%; in assay [6], -11.6%.

On to `CC(=O)c1ccc(N2C(=O)C/C(=C/c3ccccc3O)C2=O)cc1`, for which the growth inhibition in assay [1] is 16.1%; in assay [2], 0.05%; in assay [3] it was 9.3%; in assay [4], -20.9%; in assay [5], 5.2%; in assay [6], 16.6%.

In the case of `CC(C)OC(=O)C(C)(OC(=O)c1ccccc1)c1ccccc1` (centres undefined), the growth inhibition was 5.35% in assay [1]; -14.8% in assay [2]; 4.35% in assay [3]; -13.1% in assay [4]; 19.1% in assay [5]; 14.3% in assay [6].

For `CCCCNC(=O)C1C(=O)N(CCCC)C(=O)/C1=N\N` (centres undefined), the growth inhibition in assay [1] was -1.45%; in assay [2], 26.4%; in assay [3], 8.5%; in assay [4] it was 56.3%; in assay [5], 0.35%; in assay [6], 12.8%.

As for `Cc1nnc2ncccn12`, the growth inhibition in assay [1] was 31.1%; in assay [2], -10.3%; in assay [3], 8.4%; in assay [4] it was -0.1%; in assay [5], 0.55%; in assay [6], -42.2%.

Consider `CN(C)c1ccc(/C=C/c2ccnc3ccc(Br)cc23)cc1`, for which the growth inhibition is 26.9% in assay [1]; 14.9% in assay [2]; 27.4% in assay [3]; 14.9% in assay [4]; 8.1% in assay [5]; 9.35% in assay [6].

Take `N#Cc1ccc(OCCCCOc2ccc([N+](=O)[O-])cc2Cl)cc1`: the growth inhibition is 5.75% in assay [1]; -10.7% in assay [2]; -19.4% in assay [3]; -3.8% in assay [4]; 4.65% in assay [5]; 20% in assay [6].

On to `OC1CCCCC12CC2` (centres undefined), for which the growth inhibition in assay [1] was 3.85%; in assay [2] it was 1.5%; in assay [3] it was 5%; in assay [4], -3.55%; in assay [5], -15.2%; in assay [6], -3.2%.

With `O=C(N/N=C/c1ccc(Cl)cc1Cl)c1cccc2ccccc12`, the growth inhibition is 8.2% in assay [1]; -6.3% in assay [2]; -15% in assay [3]; -5.6% in assay [4]; 11.6% in assay [5]; 3.1% in assay [6].

As for `CC1(C)CC(O)CC(O)C1` (centres undefined), the growth inhibition in assay [1] is -4.3%; in assay [2] it was -0.55%; in assay [3] it was -0.2%; in assay [4], 14.1%; in assay [5], -0.15%; in assay [6], -6.9%.

Consider `CCC(C)Nc1ncnc2c1cnn2C` (centres undefined), for which the growth inhibition is -14.2% in assay [1]; -27.9% in assay [2]; -16.8% in assay [3]; -32.5% in assay [4]; -25.4% in assay [5]; -10.9% in assay [6].

Turning to `O=C(O)C(CS(=O)(=O)O)S(=O)(=O)O` (centres undefined), the growth inhibition is -10.3% in assay [1]; -18.2% in assay [2]; -1.9% in assay [3]; -7.15% in assay [4]; 3.15% in assay [5]; -10.5% in assay [6].

Take `Cc1c(C(=O)NNc2ccccc2)n2c(=S)[nH]nc2c2ccccc12`: the growth inhibition in assay [1] is 33.2%; in assay [2], 10.1%; in assay [3] it was -7.85%; in assay [4], 8.6%; in assay [5] it was -14.8%; in assay [6] it was 45.8%.

For the molecule `CC1(C)OCC(C2OC3OC(C)(C)OC3C2O)O1` (centres undefined), the growth inhibition is 4% in assay [1]; 15.2% in assay [2]; 10.5% in assay [3]; -15.8% in assay [4]; 11.7% in assay [5]; 7.9% in assay [6].

Regarding `O=C1O/C(=C/c2ccc(O)cc2)c2ccccc21`, the growth inhibition in assay [1] was 0.9%; in assay [2], -26.9%; in assay [3] it was -4.1%; in assay [4], -15.1%; in assay [5], 6.9%; in assay [6], -11.4%.
